From PubChem BioAssay
Sampled rows, rich in hits. Any-hit rate of the full collection: about 19%.
DT40 TDP1 no CPT = qHTS for Inhibitors of human tyrosyl-DNA phosphodiesterase 1 (TDP1): qHTS in cells in absence of CPT; DT40 Tdp1-/- hTDP1 cells, no CPT, ATP luminescence, 48 h; Potency, µM (top dose mostly 46.2 µM), for inactives: at the highest dose activity change, negative = growth inhibition, most hits filed as inhibitors; 15% of 420,000 active; also: potency is read from the fitted curve at half-maximal effect; nearly all actives have a fitted effect of over 55% in size
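A cellular qHTS used chicken DT40 cells lacking endogenous Tdp1 but carrying stably transfected human TDP1. Compounds were applied without camptothecin, and cell growth kinetics were judged by ATP-dependent luminescence after ≥48 hr.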
ELG1 repair inh = ELG1-dependent DNA repair inhibition; HEK293T ELG1-luciferase reporter, luminescence, 16 h; DNA damage induced by 5-fluorouridine; Potency, µM (titrated, usually from 46.1 µM), for inactives: at the highest dose activity change, negative = inhibition, most hits filed as inhibitors; 2.3% of 330,000 active; AID 504467; also: potency is read from the fitted curve at half-maximal effect; nearly all actives have a fitted effect of over 55% in size
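5-Fluorouridine DNA damage + compound/DMSO, 2,000 cells/well, 16 h, 37 °C/5% CO2. ONE-Glo, 30 min RT, luminescence. Readout = decrease in reporter signal.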
IL1B secr inh = inflammasome signaling inhibition, IL-1 beta readout; THP-1 LPS/ATP IL-1B secretion, AlphaLISA, 16 h; stronger effect = lower value; activity change, % at 57.5 µM; 4.7% of 360,000 active; in the data active = activity change below about -50%; inconclusive = mostly about -30% to -49%
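Secreted IL-1B measured by AlphaLISA bead assay after 16 h compound exposure of THP-1 cells; compounds (final up to 57.5 uM) added 1 h before LPS (250 ng/mL) and ATP (1.25 mM) stimulation; lower signal means less secretion.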
DT40 TDP1 CPT = growth inhibition of DT40 Tdp1-/-;hTDP1 cells with camptothecin (screen for TDP1 inhibitors). 12% of 420,000 active. AID 686979. chicken DT40 Tdp1-/-;hTDP1 cells + 20 nM CPT, ATP luminescence, 48 h. Potency, µM (highest dose often 46.2 µM), for inactives: at the highest dose activity change, negative = growth inhibition, most hits filed as inhibitors; also: potency is read from the fitted curve at half-maximal effect; nearly all actives have a fitted effect of over 55% in size
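Chicken DT40 Tdp1-/- cells complemented with human TDP1, 400 cells/well, exposed to compounds plus 20 nM camptothecin for at least 48 h at 37 C; viability read as ATP content by CellTiter-Glo luminescence.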
HT1080 IDH1KD tx = HT-1080 IDH1 knockdown cell toxicity (counter line). HT-1080 IDH1 knockdown viability, ATP luminescence, 48 h. Potency, µM (series often up to 46.1 µM), without a hit: at the highest dose activity, negative = toxicity, hits mostly cytotoxic. 2% of 360,000 active. AID 686971;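 also: potency is read from the fitted curve at half-maximal effect; 0% = DMSO wells and -100% = cell-free medium wells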
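% activity derives from luminescence (CellTiter-Glo), normalised to DMSO and no-cell wells. HT-1080-IDH1KD cells, 750/well, had 48 h compound exposure at 37 °C.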
HT1080NT lethal = kills 2HG-producing HT-1080-NT fibrosarcoma cells; HT-1080-NT fibrosarcoma viability, CellTiter-Glo ATP luminescence, 48 h; Potency, µM (titrated, usually from 46.1 µM), for the others: at the highest dose activity, negative = less viability, most hits filed as cytotoxic; 1.6% of 360,000 active; AID 686970;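 also: NT is the 2HG producing partner of a matched IDH1 knockdown line; potency is read from the fitted curve at half-maximal effect; 0% = DMSO-treated cells and -100% = media-only wells without cells; nearly all actives have a fitted effect of over 55% in size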
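Viability by CellTiter-Glo luminescence after 48 h compound exposure at 37C of HT-1080-NT cells (750/well, RPMI, 5% FBS). % activity scaled between DMSO wells and medium-only wells, then curve-fitted and categorized by curve class.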
Numbers without * were called inactive; ? = inconclusive; . = no result given; ! = not active in a repeat; [ ] = remark or other dose. Unless noted, calls follow the shape of the dose curve; as a rule, active = well fitted curve in the direction sought with a large enough effect; inconclusive = small, poorly fitted or top-dose-only effect, or another doubt; inactive = no such curve, though single readings can be large; an effect the other way counts as inactive or inconclusive. Unless noted, % is scaled to controls: 0 for no effect and ±100 for the full control effect.

SMILES | DT40 TDP1 no CPT | ELG1 repair inh | IL1B secr inh | DT40 TDP1 CPT | HT1080 IDH1KD tx | HT1080NT lethal
Cc1cc(C)c2c(-n3cccc3)c(C(=O)NCC(C)c3ccccc3)sc2n1 (stereo not given) | 21µM* | . | . | 21µM* | . | .
O=S(=O)(c1ccc(Br)cc1)N1CCn2cccc2C1c1ccc(Br)cc1 (stereo not given) | 16µM* | . | . | ? | . | .
O=[N+]([O-])c1ccccc1S(=O)(=O)NC1CCCCCCC1 | 16µM* | -11% | 4 | -22% | -3% | -5%
Cc1ccc(Cl)cc1N1CCN(C(=O)COc2ccc3c(c2)CCC3)CC1 | 21µM* | -9% | -72* | -4% | ? | ?
Cc1cc(C)n(-c2cc(-c3ccccc3)nc(C)n2)n1 | ? | -13% | -6 | 16µM* | -1% | 2%
CCc1ccc(CCOc2ccc(CC3SC(=O)NC3=O)cc2)nc1 (stereo not given) | ? | . | 62 | 21µM*! | -11% | 4%
Cc1cccc(C(=O)NCC(c2cccs2)S(=O)(=O)c2cccs2)c1 (stereo not given) | 15µM* | . | . | ? | . | .
O=C1N[C@@H](Cc2ccccc2)COC(=O)[C@H](Cc2ccc(F)cc2)CC/C=C/C[C@@H]1CC(=O)N(CCO)Cc1ccccc1 | ? | -11% | ? | ? | ? | -28%
COc1cccc(Nc2sc(C(=O)c3ccc(F)cc3)c(N)c2C(=O)NCc2ccc(C)cc2)c1 | 5.2µM* | . | . | 4.1µM* | . | .
CC(=O)Nc1ccc(NC(=O)c2cc(-c3cc(F)ccc3OCC3CCCO3)n[nH]2)cc1 (stereo not given) | ? | . | -19 | ? | ? | 9%
COC(=O)c1c(NC(=O)COc2ncnc3ccccc23)sc(C)c1C | 26µM* | -9% | 1 | ? | 1% | 0%
COc1ccccc1N/C(=N/S(=O)(=O)c1ccc(C)cc1)c1ccc(Cl)cc1 | ? | 2% | -25 | 16µM* | -6% | -2%
COc1ccc(-c2noc(-c3cc(-c4ccc(F)cc4)n[nH]3)n2)cc1 | ? | . | . | 6.5µM* | . | .
COc1ccccc1N1CCN(C(c2cccs2)C(C)NC(=O)c2ccncc2)CC1 (stereo not given) | ? | 14% | 4 | 21µM* | 0% | -5%
O=C(NCc1nnc2n1CCN(Cc1cc3c(cc1Cl)OCO3)CC2)C1CCOC1 (stereo not given) | -4% | . | . | 7% | . | .
Cc1ccc(S(=O)(=O)N(C)C[C@H]2Oc3ccc(NC(=O)C4CCCCC4)cc3C(=O)N([C@H](C)CO)C[C@H]2C)cc1 | 21µM* | 4% | -69* | 26µM* | ? | ?
CCOc1ccc2ccccc2c1/C=N/NC(=O)c1ccc(C)nc1 | ? | 2% | -2 | 4% | 3% | 3%
CCN(CC)S(=O)(=O)c1ccc2c(c1)N(CC(=O)Nc1c(C)cccc1C)C(=O)C1CCCN21 (stereo not given) | -20% | . | . | -2% | . | .
O=C(CCC(=O)N1CC2CCCN2c2ccccc21)NCc1cccc(Cl)c1 (stereo not given) | 7.3µM* | . | . | 15µM* | . | .
Cc1ccnc2c1ccc1c(C)ccnc12 | 2.6µM* | 2.3µM* | ? | 0.92µM* | 15µM* | 13µM*
S=C(Nc1ccc(Cl)cc1)N(CCCN1CCOCC1)Cc1ccco1 | -4% | 2% | 0 | 20% | 5% | 4%
Cc1cccc(C)c1NC(=O)CN1CCN(C(=O)CNC(=O)Cc2cccc3ccccc23)CC1 | 15µM* | . | 3 | ? | 3% | -16%
Cc1ccc(C)c(N2CCN(S(=O)(=O)c3ccc(C(=O)N(C)C)s3)CC2)c1 | 16µM* | . | . | 18µM* | . | .
COc1ccc(OCC(=O)NC(=O)c2ccccc2OC)c([N+](=O)[O-])c1 | -19% | 0% | 26 | -12% | 4% | 6%
O=C(N/N=C/c1cc(Br)c(O)c(Br)c1O)c1ccc2c(c1)OCCO2 | 8.2µM* | -7% | 66 | 12µM* | ? | ?
SMILES | DT40 TDP1 no CPT | ELG1 repair inh | IL1B secr inh | DT40 TDP1 CPT | HT1080 IDH1KD tx | HT1080NT lethal
CCOCCCNc1nc2cc(OC)c(OC)cc2c2nc(-c3ccccc3)nn12 | 6.5µM* | . | . | 10µM* | . | .
CCc1ccc2[nH]c(=O)c(C3C(C#N)=C(N)Oc4c3ccc3cccnc43)cc2c1 (stereo not given) | 8.2µM* | 12µM* | 99 | 12µM* | ? | ?
Cc1ccc(C2CC(c3cccs3)=NN2C(=O)CCl)cc1 (stereo not given) | 2.9µM* | ? | -106* | 2.6µM* | 4.1µM* | 4.6µM*
Cc1cc(=O)c2c(O)c3c(O)cc(=O)c4c3c3c(cc(O)c1c23)C(C)(C)C=4O | 0.73µM* | . | . | 1µM*! | . | .
CC(C)CCn1c(SCc2c(F)cccc2Cl)nc2ccsc2c1=O | 8% | . | . | -24% | . | .
COC(=O)c1cc(S(=O)(=O)NCc2ccc(S(N)(=O)=O)cc2)oc1C | -12% | -6% | 21 | 13% | 3% | -4%
CC(=O)N[C@@H](CC(C)C)C(=O)O | -1% | . | . | -6% | . | .
Cc1cc(C)cc(-n2c(SCC(=O)N3CCC(C)CC3)nc3c([nH]c4ccccc43)c2=O)c1 | -8% | . | . | -3% | . | .
CCOc1ccc(NC(=O)c2ccccc2NC(=O)CNC2CCCC(C)C2C)cc1 (stereo not given) | 7.3µM* | 0% | 19 | 15µM* | 0% | -7%
O=C(Nc1ccc(Cl)cn1)C1CCCN1S(=O)(=O)c1ccccc1 (stereo not given) | 12µM* | ? | 13 | 21µM* | -2% | -3%
CC12CCC(=O)N1C(C(=O)NCCN1C(=O)S/C(=C\c3ccccc3Cl)C1=O)CS2 (stereo not given) | ? | -15% | -12 | -25% | -2% | -1%
Cc1ccc(-c2nc3cnccn3c2Nc2ccc3c(c2)OCO3)o1 | -21% | 28% | 47 | ? | -4% | 0%
O=C(c1ccncc1)N1CCC[C@@]2(CCN(Cc3ccccc3)C2)C1 | -8% | . | . | 9% | . | .
CC(C)Oc1ccc(S(=O)(=O)N2CCOCC2)cc1NC(=O)C1COc2ccccc2O1 (stereo not given) | 18µM* | ? | -8 | 21µM* | -14% | -3%
Cc1ccc(S(=O)(=O)N2CCCCC2C(=O)N(C)c2ccccc2)cc1 (stereo not given) | 15µM* | -1% | 24 | 16µM* | 0% | -12%
